# Bioassay records from PubChem.
# Sampled rows, rich in hits. Any-hit rate of the full collection: about 19%.
# DT40 TDP1 no CPT: qHTS for Inhibitors of human tyrosyl-DNA phosphodiesterase 1 (TDP1): qHTS in cells in absence of CPT; DT40 Tdp1-/- hTDP1 cells, no CPT, ATP luminescence, 48 h; AID 686978, 2013; Potency, µM (top dose mostly 46.2 µM), for the others: at the highest dose activity change, negative = growth inhibition, usual class: inhibitors; 420,000 compounds, 15% hits; further: potency means the concentration at half of the fitted maximal effect; nearly all actives have a fitted effect of over 55% in size
#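 No-CPT arm: Tdp1-/-;hTDP1 DT40 cells (400/well) plus compounds, incubated ≥48 hr at 37 °C. Readout CellTiter-Glo luminescence.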
# HT1080 IDH1KD tx: qHTS for induction of synthetic lethality in tumor cells producing 2HG: qHTS for the HT-1080-IDH1KD cell line | HT-1080 IDH1 knockdown viability, ATP luminescence, 48 h | Potency, µM (doses to about 46.1 µM), for inactives: at the top dose activity, negative = toxicity, most hits filed as cytotoxic | 360,000 compounds, 2% hits | AID 686971, 2013;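 further: potency means the concentration at half of the fitted maximal effect; 0% = DMSO wells and -100% = cell-free medium wells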
#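 Cytotoxicity counter-line: IDH1KD HT-1080, 48 h, CellTiter-Glo. Curves classed by r2, magnitude and activity.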
# HT1080-NT tox: qHTS for induction of synthetic lethality in tumor cells producing 2HG: qHTS for the HT-1080-NT fibrosarcoma cell line; Potency, µM (series often up to 46.1 µM), for the others: top-dose activity, negative = less viability, usual class: cytotoxic; HT-1080-NT fibrosarcoma viability, CellTiter-Glo ATP luminescence, 48 h; 360,000 compounds, 1.6% hits; AID 686970, 2013;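 further: NT is the 2HG producing partner of a matched IDH1 knockdown line; potency means the concentration at half of the fitted maximal effect; 0% = DMSO-treated cells and -100% = media-only wells without cells; nearly all actives have a fitted effect of over 55% in size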
#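 750 cells/well, RPMI + 5% FBS; 2 h settle, compound pin-transfer, 48 h at 37 degrees C. CellTiter-Glo 10 min RT, luminescence. Normalized to DMSO and media-only wells.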
# IL-1B inflam inh: qHTS for Inhibitors of Inflammasome Signaling: IL-1-beta AlphaLISA Primary Screen; THP-1 LPS/ATP IL-1B secretion, AlphaLISA, 16 h; active compounds read low; activity change, % at 57.5 µM; 360,000 compounds, 4.7% hits; AID 743279, 2014; in the data active means activity change below about -50%; inconclusive means mostly about -30% to -49%
#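 THP-1 cells pretreated 1 hr with compounds (up to 57.5 uM final), then stimulated with LPS (250 ng/mL final) plus ATP (1.25 mM final); secreted IL-1B measured by AlphaLISA after 16 hr, decreased signal indicating inhibition.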
# DT40 TDP1 CPT: qHTS for Inhibitors of human tyrosyl-DNA phosphodiesterase 1 (TDP1): qHTS in cells in presence of CPT; chicken DT40 Tdp1-/-;hTDP1 cells + 20 nM CPT, ATP luminescence, 48 h; Potency, µM (top dose mostly 46.2 µM), for the others: at the top dose activity change, negative = growth inhibition, actives largely listed as inhibitors; 420,000 compounds, 12% hits; further: potency means the concentration at half of the fitted maximal effect; nearly all actives have a fitted effect of over 55% in size
#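 Chicken DT40 Tdp1-/- cells stably complemented with human TDP1 were seeded at 400 cells/well in medium containing 20 nM camptothecin, exposed to pin-transferred compounds, and grown at 37 °C for at least 48 hr. Viability was read as ATP luminescence.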
# * = called active by the depositor; ? = inconclusive; nt = no result shown; ! = not active in a repeat; [ ] = remark or other dose. Unless noted, the call rests on the fitted dose curve; in most records, active means well fitted curve in the direction sought with a large enough effect; inconclusive means small, poorly fitted or top-dose-only effect, or another doubt; inactive means no such curve, though single readings can be large; an effect the other way counts as inactive or inconclusive. Unless noted, on the % scale 0 is the no-effect control and ±100 the full control effect.
SMILES,DT40 TDP1 no CPT,HT1080 IDH1KD tx,HT1080-NT tox,IL-1B inflam inh,DT40 TDP1 CPT
Cc1cnc(C2OCCO2)c2cccc(N)c12,8.2µM*,6%,-8%,-12,?
Nc1ccn(CCCN2CCN(C(=O)C3CC3)CC2)c(=O)n1,0%,18%,5%,6,-2%
O=C(c1ccccc1)c1ccc(OCCCN2CCCC2)cc1,-20%,4%,17%,1,-1%
O=C(Nc1ccc(Nc2ccccc2)cc1)c1ccc(Br)cc1,-20%,-9%,-18%,7,?
Cc1ccc(Nc2nc(N)c([N+](=O)[O-])c(N3CCOCC3)n2)cc1,-25%,8%,9%,-7,-25%
N=c1c2c(ncn1CCN1CCOCC1)Oc1cc(O)ccc1C2c1ccccc1 (stereo not drawn),?,-15%,?,-75*,1%
c1cncc(-c2nn3c(Cn4nnc5ccccc54)nnc3s2)c1,?,8%,4%,-7,?
CC1CCCCN1c1nc(-c2ccncc2)nc2ccccc12 (stereo not drawn),18µM*,29µM*,?,-14,?
O=C1CCCC/C=C\C[C@H](CC(=O)N(CCO)Cc2ccccc2)C(=O)N[C@@H](c2ccccc2)CO1,-22%,15%,14%,26,?
CC(C)CCNS(=O)(=O)c1cc2c3c(c1)CCN3C(=O)CC2,12%,0%,-1%,8,22%
COc1ccc(C(=O)CSc2nnc(CNc3ccc(C)cc3C)n2Cc2ccco2)cc1,23µM*,-17%,-6%,?,18µM*
CCOC(=O)C1CCN(C(=O)CCCNC(=O)Cn2cnc3sc(C)c(C)c3c2=O)CC1,0%,3%,8%,-68*,4%
Nc1nonc1C(=O)NCCNCc1ccccc1OCc1ccc(F)cc1,16µM*,?,?,-29,23µM*
CC/C(C)=N/Oc1nc(C)cc(C)n1,-2%,-2%,5%,0,-10%
c1ccc(Oc2nnc(-c3cccs3)c3ccccc23)cc1,?,1%,-2%,18,-2%
CCN(CC)CCCNC(=O)c1nn(C)c2c1CS(=O)(=O)c1ccccc1-2,1%,nt,nt,nt,15%
O=C(CCCc1ccccc1)N1CCN(c2ccc([N+](=O)[O-])cc2)CC1,18µM*,2%[9.24 µM],-14%,-2,18µM*
Nc1c(Cl)cc(-c2[nH]c3cc(C(=O)NCCO)ccc3c(=O)c2O)cc1Cl,5%,11%,19%,8,-12%
CCOC(=O)c1c(C)[nH]c(C)c1C(=O)COC(=O)c1cccc(S(=O)(=O)N(CC)CC)c1,29µM*,-11%,0%,-12,?
Cc1ccc(C(=O)OCC(=O)c2c[nH]c3ccccc23)cc1,0%,-10%,-10%,40,-2%
CCCCCCN1C=CC(=C/C=C(\C#N)C(=O)OCC)C=C1,16µM*,3%,-8%,0,?
COc1ccc(-c2cc(C(=O)NCCN3CCOCC3)c3ccccc3n2)cc1,?,-18%,-3%,-12,-24%
C[C@H]1COC(=O)[C@H](Cc2ccc(F)cc2)C/C=C\C[C@H](CC(=O)N(CCO)Cc2ccccc2)C(=O)N1,?,17%,10%,-1,?
CC(C)(C)n1ncc2c(=O)n(CC(=O)c3ccc(Cl)cc3)cnc21,23µM*,0%,-11%,-9,23µM*
COc1cccc(C(c2sc3nc(-c4ccco4)nn3c2O)N2CCC3(CC2)OCCO3)c1 (stereo not drawn),-16%,nt,nt,nt,-2%
SMILES,DT40 TDP1 no CPT,HT1080 IDH1KD tx,HT1080-NT tox,IL-1B inflam inh,DT40 TDP1 CPT
COC(=O)[C@@]12C[C@@H](CC(=O)N3CCN(C(=O)C4CC4)CC3)C(=O)N(CCc3ccc(OC)c(OC)c3)C1=CCC(C)(C)C2,-18%,6%,7%,12,12%
O=C(NNC(=O)c1cc(Br)ccc1O)c1csc(N2CCOCC2)n1,21µM*,?,-24%,96,?
CCN1CCN(CC(=O)Nc2c(OC)cccc2OC)CC1,-8%,?,30%,29,26%
COc1cccc(CNC(=O)N2CCC(CN3CCC(C)CC3)CC2)c1,-9%,nt,nt,nt,10%
Cc1sc2ncn(CC(=O)NCCCC(=O)N3CCC(C)CC3)c(=O)c2c1C,-18%,16%,10%,15,5%
Cc1c(C)n(CC(O)CN(CCO)CCO)c2ccccc12 (stereo not drawn),-2%,-1%,-2%,-8,-28%
COc1ccc2[nH]c(C)c(C(=O)CN3CCc4cc(OC)c(OC)cc4C3)c2c1,18µM*,?,-29%,-2,16µM*
COc1cc(CNCCCN2CCOCC2)c(Br)cc1OCC(=O)Nc1ccccc1C,?,-19%,-25%,-55*,?
O=S(Cc1cc(Sc2ccccc2)nc(-c2ccccc2)n1)c1ccccc1 (stereo not drawn),16µM*,?,?,-7,?
COc1ccc(S(=O)(=O)n2nc(C)cc2C)c(C)c1C,-25%,1%,-20%,6,-28%
COc1cc2c(cc1OC)CN(C(=O)c1ccc(Cl)c(S(=O)(=O)N3CCCC3)c1)CC2,?,0%,-8%,?,23µM*
Cc1cc(=O)[nH]c(N/N=C/c2c(C)nn(-c3ccccc3)c2Cl)n1,23µM*,-5%,-1%,-14,23µM*
N#Cc1ccccc1Sc1ccccc1C(=O)NCC(c1ccco1)N1CCCC1 (stereo not drawn),?,-13%,-9%,-13,23µM*
COc1ccc(C(=O)N2CCCC(C(N)=O)C2)cc1S(=O)(=O)N1CCOCC1 (stereo not drawn),2%,1%,8%,0,-3%
Cc1ccc(N2C(=O)CS(=O)(=O)C23C(=O)N(Cc2cccc(F)c2)c2ccccc23)cc1Cl (stereo not drawn),23µM*,nt,nt,nt,23µM*
O=C1CS(=O)(=O)C2(C(=O)N(Cc3ccccc3Cl)c3ccccc32)N1c1ccc(F)cc1 (stereo not drawn),16µM*,nt,nt,nt,15µM*
O=C(O)c1cc(N2CCCCC2)nc2ccccc12,-17%,0%,9%,-4,0%
COC(=O)c1ccccc1NC(=O)Cn1nc(C(F)(F)F)c2c1CCCC2,7.3µM*,nt,nt,nt,23µM*
COc1ccc(-c2nnc(SCC(=O)NCCc3ccc(OC)c(OC)c3)nc2-c2ccc(OC)cc2)cc1,18µM*,nt,nt,nt,18µM*
CCCNC(=O)c1cc(Cl)c(NC(=O)C2=CSCCO2)cc1OC,?,13%,?,?,?
